The nature of assay [1]: kinase inhibitors against Plasmodium liver-stage infection, cell-based, known kinase inhibitor set, luminescence, hepatoma host viability (AID 624392).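 Further: infected cells incubated roughly two days before readout.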 The settings on record: Plasmodium liver stage in hepatoma cells, luciferase luminescence, concentration not given here; liver cell % of control: measured here: host liver cell viability; parasite % of control: stronger effect = lower value.

Assay [2] in a line: modulators of glucocorticoid suppression of NF-kB, cell-based, luciferase, IL-1B stimulus, dexamethasone (AID 624486).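 On percent of negative control (+Dex): 100% = mean signal of vehicle control wells on the plate.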 The conditions noted are these: NF-kB luciferase reporter, IL-1B + dexamethasone, luminescence; percent of negative control (+Dex): actives lie on both sides, concentration not given here; z-score: measured here: IL-1B alone, no Dex. A general note: Reporter assays use an easily measured gene product as a stand-in for the process of interest.

Assay [3] can be described thus: kinase inhibitors altering Pseudomonas killing of worms, whole organism (AID 651566).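 Further: tested at 14 µM; sign flipped so higher z means a lower ratio.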 The settings on record: C. elegans killed by P. aeruginosa, survival ratio.
The nature of assay [4]: activators of macrophage pro-inflammatory response, cell-based, murine, luminescence (AID 652131). The conditions noted are these: murine macrophage pro-inflammatory reporter, stronger effect = higher value.
Assay [5] deals with Cellular tumor antigen p53 (Homo sapiens) (UniProt P04637). Nature of the assay: kinase inhibitors altering GFP-p53 stability in HPV16-positive cells, imaging, known kinase inhibitor set, EGFP/DsRed ratio (AID 1053116).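 Further: cells exposed to compounds for 24 h at 37 °C before reading.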 The conditions noted are these: stronger effect = higher value; EGFP object count: measured here: GFP-p53 positive objects count.
Cellular tumor antigen p53 (Homo sapiens), sequence (P04637 whole entry, looked up): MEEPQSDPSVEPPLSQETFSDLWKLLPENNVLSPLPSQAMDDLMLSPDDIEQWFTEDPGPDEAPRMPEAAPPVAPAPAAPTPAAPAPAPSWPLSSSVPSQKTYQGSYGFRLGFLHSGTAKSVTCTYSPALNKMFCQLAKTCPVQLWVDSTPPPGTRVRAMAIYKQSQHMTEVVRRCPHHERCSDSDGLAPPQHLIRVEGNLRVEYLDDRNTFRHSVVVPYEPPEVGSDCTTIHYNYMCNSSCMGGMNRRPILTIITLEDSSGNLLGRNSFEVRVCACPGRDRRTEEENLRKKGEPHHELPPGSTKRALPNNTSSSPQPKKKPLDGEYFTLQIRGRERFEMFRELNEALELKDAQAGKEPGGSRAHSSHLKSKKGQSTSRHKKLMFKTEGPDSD
Assay [6] in a line: IRF3 reporter activation in THP-1 macrophages, cell-based, PMA-stimulated THP-1, luminescence (AID 1053176). The conditions noted are these: PMA-differentiated THP-1, IRF3 reporter luminescence; stronger effect = higher value.
Assay [7] in a line: survival rescue of mitochondrial mutant cells in low glucose, primary screen, MELAS cybrids, Rieske KO mouse fibroblasts, CellTiter-Glo (AID 1508586;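 active means mean z-score across replicates of 1.96 or higher in either the MELAS or the Rieske mutant cell line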;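 further: z relative to plate mean and SD of compound and empty wells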).
The mark [8] stands for this setting: MELAS cybrid survival, CellTiter-Glo 48 h, stronger effect = higher value.
[9] abbreviates: Rieske KO mouse fibroblast survival, CellTiter-Glo 72 h.

Activity calls are given as the source filed them. Unless noted, how the calls were made is not given here.

`COc1ccc(-c2ccc3c(NC(=O)C4CC4)n[nH]c3n2)cc1`: the liver cell % of control in assay [1] amounted to 119%. In addition, the parasite % of control in assay [1] was 77.2% (inactive). Moreover, in assay [2], the percent of negative control (+Dex) was 130% (inactive). Further, the z-score in assay [2] is 2.11; in assay [3], 0.15 (inactive); in assay [4] it was 2.53 (inactive); in assay [7] (setting [8]), 1.36 (inactive); in assay [7] (setting [9]), 0.0157. Besides, the EGFP object count in assay [5] was 6. The EGFP/DsRed ratio in assay [5] was 0.0694 (inactive). The fraction signal in assay [6] is 0.0035 (inactive).
In turn, `CC(=O)Nc1cccc(C#Cc2cncnc2Nc2ccc(OCc3cccc(F)c3)c(Cl)c2)c1` gave a liver cell % of control in assay [1] of 111%. Moreover, in assay [1], the parasite % of control was 108% (inactive). Besides, the percent of negative control (+Dex) in assay [2] is 89.5% (inactive). Further, the z-score in assay [2] is -0.925; in assay [3], 0.045 (inactive); in assay [4] it was -0.803 (inactive); in assay [7] (setting [8]) it was -0.744 (inactive); in assay [7] (setting [9]), 0.00771. Moreover, in assay [5], the EGFP object count stood at 3.5. In addition, the EGFP/DsRed ratio in assay [5] is 0.169 (inactive). The fraction signal in assay [6] is 0.0085 (inactive).
For the molecule `CCCN1CCC(Oc2cc(Nc3nc(Nc4cccc(F)c4C(N)=O)c4cc[nH]c4n3)c(OC)cc2Cl)CC1`, in assay [1], the liver cell % of control is 60.5%. Moreover, in assay [1], the parasite % of control was 168% (inactive). In addition, in assay [2], the percent of negative control (+Dex) is 77.5% (inactive). Also, the z-score in assay [2] is -0.445; in assay [3] it was 0.48 (inactive); in assay [4], -0.663 (inactive); in assay [7] (setting [8]), 0.312 (inactive); in assay [7] (setting [9]), 0.375. For the same molecule, the EGFP object count in assay [5] came out at 67.5. In assay [5], the EGFP/DsRed ratio was 0.575 (active). The fraction signal in assay [6] was 0.0095 (inactive).
As for `CC(C)c1ccc(-c2cc(C3CNNC3c3ccccn3)ccn2)cc1` (centres undefined), in assay [1], the liver cell % of control was 100%. For the same molecule, the parasite % of control in assay [1] was 117% (inactive). Further, the percent of negative control (+Dex) in assay [2] is 95.5% (inactive). Further, the z-score in assay [2] is 0.855; in assay [3], 0.505 (inactive); in assay [4] it was 0.704 (inactive); in assay [7] (setting [8]) it was 0.0399 (inactive); in assay [7] (setting [9]), -0.129. The EGFP object count in assay [5] is 2. In addition, the EGFP/DsRed ratio in assay [5] was 0.021 (inactive). In addition, the fraction signal in assay [6] is -0.0085 (inactive).
`O=C(NC1NNC2CC(c3ccccc3)CCC21)C1CC1` (centres undefined): the liver cell % of control in assay [1] was 191%. Also, in assay [1], the parasite % of control is 74.3% (inactive). Also, in assay [2], the percent of negative control (+Dex) is 104% (inactive). For the same molecule, the z-score in assay [2] is 0.375; in assay [3], -1.73 (inactive); in assay [4], 0.532 (inactive); in assay [7] (setting [8]) it was -0.677 (inactive); in assay [7] (setting [9]), -0.221. For the same molecule, the EGFP object count in assay [5] amounted to 2.5. The EGFP/DsRed ratio in assay [5] is 0.139 (inactive). Further, in assay [6], the fraction signal is 0.012 (inactive).
Take `COc1cc(C)c(N(C)C(=O)CN(C)C)cc1Nc1nc(Nc2cccc(F)c2C(N)=O)c2cc[nH]c2n1`: the liver cell % of control in assay [1] stood at 71.5%. Besides, the parasite % of control in assay [1] was 391% (inactive). Besides, the percent of negative control (+Dex) in assay [2] is 110% (inactive). The z-score in assay [2] is 0.76; in assay [3] it was 0.1 (inactive); in assay [4], 0.717 (inactive); in assay [7] (setting [8]) it was 3.65 (active); in assay [7] (setting [9]) it was 1.35. Also, the EGFP object count in assay [5] worked out at 5. Also, the EGFP/DsRed ratio in assay [5] is 0.2 (inactive). Besides, in assay [6], the fraction signal is -0.0115 (inactive).
On to `CC(=O)Nc1cccc(C#Cc2cncnc2Nc2ccc(OCc3cccc(F)c3)c(Cl)c2)n1`, for which the liver cell % of control in assay [1] worked out at 82.2%. The parasite % of control in assay [1] is 102% (inactive). In assay [2], the percent of negative control (+Dex) is 68% (inactive). In addition, the z-score in assay [2] is -2.19; in assay [3] it was 0.02 (inactive); in assay [4], 0.499 (inactive); in assay [7] (setting [8]), 0.392 (inactive); in assay [7] (setting [9]), -0.337. Further, in assay [5], the EGFP object count was 6.5. The EGFP/DsRed ratio in assay [5] is 0.198 (inactive). The fraction signal in assay [6] is -0.0035 (inactive).
As to `CN(c1ccc(NC(=O)Nc2c(Cl)cccc2Cl)cc1)c1ccnc(Nc2cccc(CS(C)(=O)=O)c2)n1`, in assay [1], the liver cell % of control is 108%. Moreover, the parasite % of control in assay [1] was 130% (inactive). Besides, in assay [2], the percent of negative control (+Dex) is 134% (inactive). Besides, the z-score is 3.88 in assay [2]; 0.545 (inactive) in assay [3]; 5.36 (inactive) in assay [4]; -0.649 (inactive) in assay [7] (setting [8]); -0.476 in assay [7] (setting [9]). Also, the EGFP object count in assay [5] came to 4. Further, the EGFP/DsRed ratio in assay [5] was 0.171 (inactive). Besides, in assay [6], the fraction signal is 0.005 (inactive).
Regarding `COc1ccc(-c2nn3ncccc3c2-c2ccnc(Nc3ccc4c(c3)OCCO4)n2)cc1`, the liver cell % of control in assay [1] came to 172%. In addition, the parasite % of control in assay [1] was 12.5% (active). In addition, the percent of negative control (+Dex) in assay [2] was 79% (inactive). Further, the z-score in assay [2] is -1.21; in assay [3] it was 1.58 (inactive); in assay [4], -0.248 (inactive); in assay [7] (setting [8]), 0.896 (inactive); in assay [7] (setting [9]) it was 0.839. The EGFP object count in assay [5] turned out to be 1.5. The EGFP/DsRed ratio in assay [5] is 0.0413 (inactive). For the same molecule, in assay [6], the fraction signal is 0.0025 (inactive).
On to `COc1cc2ncnc(Nc3ccc4c(cnn4Cc4ccccc4)c3)c2cc1OC`, for which, in assay [1], the liver cell % of control was 114%. Moreover, the parasite % of control in assay [1] was 129% (inactive). Further, the percent of negative control (+Dex) in assay [2] is 71.5% (inactive). Also, the z-score was -2.37 in assay [2]; -0.95 (inactive) in assay [3]; 3.16 (inactive) in assay [4]; 0.162 (inactive) in assay [7] (setting [8]); -0.293 in assay [7] (setting [9]). Moreover, the EGFP object count in assay [5] worked out at 4. Moreover, the EGFP/DsRed ratio in assay [5] is 0.17 (inactive). In addition, the fraction signal in assay [6] was 0.032 (inactive).
Consider `CCn1c(-c2nonc2N)nc2cnc(Oc3cccc(NC(=O)c4ccc(N(C)C)cc4)c3)cc21`, for which, in assay [1], the liver cell % of control turned out to be 88.6%. The parasite % of control in assay [1] is 248% (inactive). Also, in assay [2], the percent of negative control (+Dex) is 96% (inactive). In addition, the z-score in assay [2] was -0.295; in assay [3], -0.06 (inactive); in assay [4] it was 1.22 (inactive); in assay [7] (setting [8]), 0.0951 (inactive); in assay [7] (setting [9]), 0.0229. Further, in assay [5], the EGFP object count was 3.5. The EGFP/DsRed ratio in assay [5] was 0.117 (inactive). Moreover, in assay [6], the fraction signal was -0.0105 (inactive).
On to `COc1cc(Nc2nccc(Nc3ccc4c(C)[nH]nc4c3)n2)cc(OC)c1OC`, for which the liver cell % of control in assay [1] worked out at 142%. The parasite % of control in assay [1] was 247% (inactive). The percent of negative control (+Dex) in assay [2] is 68% (inactive). Moreover, the z-score in assay [2] was -1.93; in assay [3], -0.535 (inactive); in assay [4] it was 2.91 (inactive); in assay [7] (setting [8]) it was -0.786; in assay [7] (setting [9]) it was 5.33. Further, the EGFP object count in assay [5] was 2. Moreover, the EGFP/DsRed ratio in assay [5] is 0.0182 (inactive). In addition, the fraction signal in assay [6] is -0.01 (inactive).
For `CCn1c(-c2nonc2N)nc2c(C#CC(C)(C)O)nc(O[C@@H](CN)c3ccccc3)cc21`, in assay [1], the liver cell % of control came to 49.4%. Besides, the parasite % of control in assay [1] is 14.1% (inactive). The percent of negative control (+Dex) in assay [2] is 132% (inactive). For the same molecule, the z-score in assay [2] was 3.44; in assay [3], 0.92 (inactive); in assay [4], 1 (inactive); in assay [7] (setting [8]) it was 1.1; in assay [7] (setting [9]) it was 4. Also, the EGFP object count in assay [5] stood at 10.5. In assay [5], the EGFP/DsRed ratio is 0.166 (inactive). Besides, the fraction signal in assay [6] was 0.0005 (inactive).
Take `COc1cc(N2CCN(C(C)C)CC2)ccc1Nc1nc(Nc2cccc(F)c2C(=O)O)c2cc[nH]c2n1`: the liver cell % of control in assay [1] turned out to be 115%. Further, the parasite % of control in assay [1] was 124% (inactive). For the same molecule, the percent of negative control (+Dex) in assay [2] is 100% (inactive). Moreover, the z-score was -0.075 in assay [2]; 1.24 (inactive) in assay [3]; -0.341 (inactive) in assay [4]; -0.385 (inactive) in assay [7] (setting [8]); -0.236 in assay [7] (setting [9]). Further, in assay [5], the EGFP object count amounted to 4. In assay [5], the EGFP/DsRed ratio is 0.0569 (inactive). In addition, the fraction signal in assay [6] was 0.0115 (inactive).
